Among all 5,500 compounds or so, about 2,000 (36%) were called active. Not shown: some 18% with an inconclusive outcome. Some of the results follow. A number with no mark means an inactive call. Cut-off read from the data, not from the text of the source: active = normalized growth mostly below about 0.91 (no sharp cut-off); inconclusive = no clear call, values can overlap the other calls; inactive = mostly above about 0.92.
Test: chemical genetic growth profiling, strain panel (AID 1159580);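 note: tested at 20 µM; growth read once vehicle control cultures reached saturation at 30 °C; 1 = growth at the plate median or of vehicle wells; lower values mean less growth of the strain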
Settings: growth OD
[1] = S. cerevisiae deletion strains, locus YAL013W, strain DEP1, hits give low values
[2] = S. cerevisiae deletion strains, locus YBR229C, strain ROT2, hits give low values
[3] = S. cerevisiae deletion strains, locus YDL101C, strain DUN1, hits give low values
[4] = S. cerevisiae deletion strains, locus YDL134C, strain PPH21, hits give low values
[5] = S. cerevisiae deletion strains, locus YDR150W, strain NUM1, hits give low values
[6] = S. cerevisiae deletion strains, locus YEL061C, strain CIN8, hits give low values
[7] = S. cerevisiae deletion strains, locus YGR078C, strain PAC10, hits give low values
[8] = S. cerevisiae deletion strains, locus YHR030C, strain SLT2, hits give low values
[9] = S. cerevisiae deletion strains, locus YHR087W, strain rtc3, hits give low values
[10] = S. cerevisiae deletion strains, locus YJR043C, strain POL32, hits give low values
[11] = S. cerevisiae deletion strains, locus YJR075W, strain HOC1, hits give low values
[12] = S. cerevisiae deletion strains, locus YLR039C, strain RIC1, hits give low values
[13] = S. cerevisiae deletion strains, locus YLR058C, strain SHM2 (second series), hits give low values
[14] = S. cerevisiae deletion strains, locus YLR085C, strain ARP6, hits give low values
[15] = S. cerevisiae deletion strains, locus YLR262C, strain YPT6, hits give low values
[16] = S. cerevisiae deletion strains, locus YML094W, strain GIM5, hits give low values
[17] = S. cerevisiae deletion strains, locus YMR219W, strain ESC1, hits give low values
[18] = S. cerevisiae deletion strains, locus YMR263W, strain SAP30, hits give low values
[19] = S. cerevisiae deletion strains, locus YNL153C, strain GIM3, hits give low values
[20] = S. cerevisiae deletion strains, locus YNL298W, strain CLA4 (second series), hits give low values
[21] = S. cerevisiae deletion strains, locus YNL322C, strain KRE1, hits give low values
[22] = S. cerevisiae deletion strains, locus YNR030W, strain Alg12, hits give low values
[23] = S. cerevisiae deletion strains, locus YPL055C, strain LGE1, hits give low values
[24] = S. cerevisiae deletion strains, locus YPL241C, strain CIN2, hits give low values
[25] = S. cerevisiae deletion strains, locus YPR135W, strain CTF4, hits give low values

Compound: COC(=O)c1ccccc1CSc1nccc(C(F)(F)F)n1
- normalized growth [1]: 0.963
- normalized growth [2]: 0.938
- normalized growth (S. cerevisiae deletion strains, locus YCL061C, strain MRC1, hits give low values): 0.956
- normalized growth [3]: 0.978
- normalized growth [4]: 0.86 (active)
- normalized growth [5]: 0.939
- normalized growth [6]: 0.917
- normalized growth [7]: 0.927
- normalized growth (S. cerevisiae deletion strains, locus YGR229C, strain SMI1, hits give low values): 0.969
- normalized growth [8]: 0.671 (active)
- normalized growth [9]: 0.913
- normalized growth [10]: 0.957
- normalized growth [11]: 0.882 (active)
- normalized growth (S. cerevisiae deletion strains, locus YKL190W, strain CNB1, hits give low values): 0.931
- normalized growth [12]: 0.743 (active)
- normalized growth [13]: 0.959
- normalized growth [14]: 0.661 (active)
- normalized growth [15]: 0.752 (active)
- normalized growth [16]: 0.946
- normalized growth [17]: 0.969
- normalized growth [18]: 0.975
- normalized growth [19]: 0.952
- normalized growth [20]: 0.895
- normalized growth [21]: 0.962
- normalized growth [22]: 0.861 (active)
- normalized growth [23]: 0.849
- normalized growth [24]: 0.859
- normalized growth [25]: 0.657
- normalized growth (S. cerevisiae strains, strain wild type, hits give low values): 0.926

Compound: CCOC(=O)c1cnc2nc(SC)nn2c1N
- normalized growth [1]: 0.997
- normalized growth [2]: 1
- normalized growth [3]: 0.955
- normalized growth [4]: 0.995
- normalized growth [5]: 0.968
- normalized growth [6]: 1
- normalized growth [7]: 0.971
- normalized growth [8]: 0.855
- normalized growth [9]: 0.994
- normalized growth [10]: 0.935
- normalized growth [11]: 0.984
- normalized growth [12]: 1.03
- normalized growth [13]: 0.994
- normalized growth [14]: 0.88
- normalized growth [15]: 1.01
- normalized growth [16]: 0.942
- normalized growth [17]: 0.993
- normalized growth [18]: 0.983
- normalized growth (S. cerevisiae deletion strains, locus YMR307W, strain GAS1, hits give low values): 0.909
- normalized growth (S. cerevisiae deletion strains, locus YNL128W, strain TEP1, hits give low values): 0.988
- normalized growth [19]: 0.956
- normalized growth [20]: 0.968
- normalized growth [21]: 0.998
- normalized growth [22]: 0.982
- normalized growth [23]: 0.942
- normalized growth [24]: 0.982
- normalized growth [25]: 0.894

Compound: CCOC(=O)c1cnc2c(c(C)nn2C)c1Sc1nnc(SC)s1
- normalized growth (S. cerevisiae deletion strains, locus YAR019C, strain CDC15, hits give low values): 0.847 (active)
- normalized growth (S. cerevisiae deletion strains, locus YBL105C, strain PKC1, hits give low values): 0.872 (active)
- normalized growth (S. cerevisiae deletion strains, locus YBR135W, strain CKS1, hits give low values): 0.874 (active)
- normalized growth (S. cerevisiae deletion strains, locus YBR136W, strain MEC1, hits give low values): 0.867 (active)
- normalized growth (S. cerevisiae deletion strains, locus YBR160W, strain CDC28, hits give low values): 0.876 (active)
- normalized growth (S. cerevisiae deletion strains, locus YDL017W, strain CDC7, hits give low values): 0.875 (active)
- normalized growth (S. cerevisiae deletion strains, locus YDL028C, strain MPS1, hits give low values): 0.882 (active)
- normalized growth [3]: 0.911 (active)
- normalized growth (S. cerevisiae deletion strains, locus YDL108W, strain KIN28, hits give low values): 0.899
- normalized growth (S. cerevisiae deletion strains, locus YDL132W, strain cdc53, hits give low values): 0.841 (active)
- normalized growth (S. cerevisiae deletion strains, locus YDL214C, strain PRR2, hits give low values): 0.796
- normalized growth (S. cerevisiae deletion strains, locus YDR052C, strain DBF4, hits give low values): 0.89 (active)
- normalized growth (S. cerevisiae deletion strains, locus YDR054C, strain cdc34, hits give low values): 0.779 (active)
- normalized growth (S. cerevisiae deletion strains, locus YDR226W, strain ADK1, hits give low values): 0.871 (active)
- normalized growth (S. cerevisiae deletion strains, locus YDR477W, strain SNF1, hits give low values): 0.719
- normalized growth (S. cerevisiae deletion strains, locus YER123W, strain YCK3, hits give low values): 0.615 (active)
- normalized growth (S. cerevisiae deletion strains, locus YER133W, strain GLC7, hits give low values): 0.657 (active)
- normalized growth (S. cerevisiae deletion strains, locus YFL009W, strain cdc4, hits give low values): 0.851 (active)
- normalized growth (S. cerevisiae deletion strains, locus YFL029C, strain CAK1, hits give low values): 0.845 (active)
- normalized growth (S. cerevisiae deletion strains, locus YFR003C, strain YPI1, hits give low values): 0.887 (active)
- normalized growth (S. cerevisiae deletion strains, locus YFR019W, strain FAB1, hits give low values): 0.73 (active)
- normalized growth (S. cerevisiae deletion strains, locus YFR028C, strain CDC14, hits give low values): 0.891 (active)
- normalized growth (S. cerevisiae deletion strains, locus YGR040W, strain KSS1, hits give low values): 0.742
- normalized growth (S. cerevisiae deletion strains, locus YGR052W, strain FMP48, hits give low values): 0.847
- normalized growth (S. cerevisiae deletion strains, locus YGR092W, strain DBF2, hits give low values): 0.431 (active)
- normalized growth [8]: 0.565 (active)
- normalized growth (S. cerevisiae deletion strains, locus YHR079C, strain IRE1, hits give low values): 0.649
- normalized growth (S. cerevisiae deletion strains, locus YHR082C, strain KSP1, hits give low values): 0.779
- normalized growth (S. cerevisiae deletion strains, locus YHR205W, strain SCH9, hits give low values): 0.744
- normalized growth (S. cerevisiae deletion strains, locus YIL147C, strain SLN1, hits give low values): 0.857 (active)
- normalized growth (S. cerevisiae deletion strains, locus YJL095W, strain BCK1, hits give low values): 0.69
- normalized growth (S. cerevisiae deletion strains, locus YJL128C, strain PBS2, hits give low values): 0.945
- normalized growth (S. cerevisiae deletion strains, locus YJL157C, strain FAR1, hits give low values): 0.739
- normalized growth (S. cerevisiae deletion strains, locus YJR016C, strain ILV3, hits give low values): 0.859 (active)
- normalized growth (S. cerevisiae deletion strains, locus YJR066W, strain TOR1 (second series), hits give low values): 0.497 (active)
- normalized growth (S. cerevisiae deletion strains, locus YJR066W, strain TOR1, hits give low values): 0.644
- normalized growth (S. cerevisiae deletion strains, locus YKL048C, strain ELM1, hits give low values): 0.902
- normalized growth (S. cerevisiae deletion strains, locus YKL067W, strain YNK1, hits give low values): 0.821
- normalized growth (S. cerevisiae deletion strains, locus YKL101W, strain HSL1, hits give low values): 0.865
- normalized growth (S. cerevisiae deletion strains, locus YKL193C, strain SDS22, hits give low values): 0.859 (active)
- normalized growth (S. cerevisiae deletion strains, locus YKL203C, strain TOR2, hits give low values): 0.683 (active)
- normalized growth (S. cerevisiae deletion strains, locus YLR113W, strain HOG1, hits give low values): 0.505 (active)
- normalized growth (S. cerevisiae deletion strains, locus YLR133W, strain CKI1, hits give low values): 0.808
- normalized growth (S. cerevisiae deletion strains, locus YLR403W, strain SFP1, hits give low values): 0.549 (active)
- normalized growth (S. cerevisiae deletion strains, locus YML070W, strain DAK1, hits give low values): 0.759
- normalized growth (S. cerevisiae deletion strains, locus YMR001C, strain CDC5, hits give low values): 0.855 (active)
- normalized growth (S. cerevisiae deletion strains, locus YMR205C, strain PFK2 (second series), hits give low values): 0.859
- normalized growth (S. cerevisiae deletion strains, locus YMR277W, strain FCP1, hits give low values): 0.852 (active)
- normalized growth (S. cerevisiae deletion strains, locus YNL006W, strain LST8, hits give low values): 0.881 (active)
- normalized growth (S. cerevisiae deletion strains, locus YNL020C, strain ARK1, hits give low values): 0.802
- normalized growth (S. cerevisiae deletion strains, locus YNL161W, strain CBK1, hits give low values): 0.88 (active)
- normalized growth (S. cerevisiae deletion strains, locus YNL183C, strain NPR1, hits give low values): 0.715
- normalized growth (S. cerevisiae deletion strains, locus YNL207W, strain RIO2, hits give low values): 0.844 (active)
- normalized growth (S. cerevisiae deletion strains, locus YNL222W, strain SSU72, hits give low values): 0.867 (active)
- normalized growth (S. cerevisiae deletion strains, locus YNL307C, strain MCK1 (second series), hits give low values): 0.596 (active)
- normalized growth (S. cerevisiae deletion strains, locus YOL078W, strain AVO1, hits give low values): 0.859 (active)
- normalized growth (S. cerevisiae deletion strains, locus YOL136C, strain PFK27, hits give low values): 0.714
- normalized growth (S. cerevisiae deletion strains, locus YOR061W, strain CKA2, hits give low values): 0.813
- normalized growth (S. cerevisiae deletion strains, locus YOR119C, strain RIO1, hits give low values): 0.77
- normalized growth (S. cerevisiae deletion strains, locus YOR231W, strain MKK1, hits give low values): 0.701
- normalized growth (S. cerevisiae deletion strains, locus YOR329C, strain SCD5, hits give low values): 0.872 (active)
- normalized growth (S. cerevisiae deletion strains, locus YPL031C, strain PHO85, hits give low values): 0.67
- normalized growth (S. cerevisiae deletion strains, locus YPL153C, strain RAD53, hits give low values): 0.62 (active)
- normalized growth (S. cerevisiae deletion strains, locus YPL204W, strain HRR25, hits give low values): 0.667
- normalized growth (S. cerevisiae deletion strains, locus YPL209C, strain IPL1, hits give low values): 0.886 (active)
- normalized growth (S. cerevisiae deletion strains, locus YPL256C, strain CLN2, hits give low values): 0.789 (active)
- normalized growth (S. cerevisiae deletion strains, locus YPR025C, strain CCL1, hits give low values): 0.879 (active)
- normalized growth (S. cerevisiae deletion strains, locus YPR106W, strain ISR1, hits give low values): 0.934
- normalized growth (S. cerevisiae deletion strains, locus YPR111W, strain DBF20, hits give low values): 0.928
- normalized growth (S. cerevisiae deletion strains, strain NNK1, hits give low values): 0.917
- normalized growth (S. cerevisiae deletion strains, strain TSCII, hits give low values): 0.846 (active)

Reference: PubChem BioAssay AID1159580 (chemical genetic matrix, 2015)
